Data published in the supplement of paper PMC8728848.
About 410 targets per protein were measured; listed, in parts, are those with the strongest signals and a random draw of the rest.

How the values were obtained:
Assay in all cases: glycan array binding signal (z-score within array); higher = stronger binding
Details in all cases: glycan notation: IUPAC condensed, linker removed
[1] = molecular target: Fuc(a1-2)Gal(b1-3)GlcNAc(b1-3)[Fuc(a1-3)[Gal(b1-4)]GlcNAc(b1-6)]Gal(b1-4)Glc
Procedure, shortened: (§1)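 Arrays were curated from the Consortium for Functional Glycomics database, 3228 in total, and kept only where the protein sequence was available. Binding is expressed as a within-array Z-score. This score was averaged across arrays of the same protein sequence at different concentrations or buffers and across linkers, and negative values can be read as non-binding.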

[2] = molecular target: Fuc(a1-2)Gal(b1-3)GlcNAc(b1-3)[Neu5Ac(a2-6)Gal(b1-4)GlcNAc(b1-6)]Gal(b1-4)Glc
Procedure, shortened: as §1

[3] = molecular target: Fuc(a1-2)Gal(b1-4)[Fuc(a1-3)]GlcNAc(b1-3)GalNAc
Procedure, shortened: as §1

[4] = molecular target: Fuc(a1-2)[Gal(a1-3)]Gal(b1-3)GlcNAc(b1-2)Man(a1-3)[Fuc(a1-2)[Gal(a1-3)]Gal(b1-3)GlcNAc(b1-2)Man(a1-6)]Man(b1-4)GlcNAc(b1-4)[Fuc(a1-6)]GlcNAc
Procedure, shortened: as §1

[5] = molecular target: Fuc(a1-2)[GalNAc(a1-3)]Gal(b1-4)[Fuc(a1-3)]GlcNAc(b1-3)GalNAc
Procedure, shortened: as §1

[6] = molecular target: Fuc(a1-2)[GalNAc(a1-4)]Gal(b1-4)GlcNAc
Procedure, shortened: as §1

[7] = molecular target: Fuc(a1-3)[Gal(b1-4)]GlcNAc(b1-2)Man(a1-3)[Fuc(a1-3)[Gal(b1-4)]GlcNAc(b1-2)Man(a1-6)]Man(b1-4)GlcNAc(b1-4)[Fuc(a1-6)]GlcNAc
Procedure, shortened: as §1

[8] = molecular target: Fuc(a1-3)[Gal(b1-4)]GlcNAc(b1-6)GalNAc
Procedure, shortened: as §1

[9] = molecular target: Gal(a1-3)Fuc(a1-2)Gal(b1-4)GlcNAc(b1-3)[Gal(a1-3)Fuc(a1-2)Gal(b1-4)GlcNAc(b1-6)]GalNAc
Procedure, shortened: as §1

[10] = molecular target: Gal(a1-3)Gal(b1-4)[Fuc(a1-3)]GlcNAc
Procedure, shortened: as §1

Gal(a1-3)GalNAc = molecular target: Gal(a1-3)GalNAc
Procedure, shortened: as §1

[11] = molecular target: Gal(b1-4)GlcNAc(b1-2)Man(a1-3)[Gal(b1-4)GlcNAc(b1-2)Man(a1-6)]Man(b1-4)GlcNAc(b1-4)[Fuc(a1-6)]GlcNAc
Procedure, shortened: as §1

[12] = molecular target: Gal(b1-4)GlcNAc(b1-2)[Gal(b1-4)GlcNAc(b1-6)]Man(a1-6)[Gal(b1-4)GlcNAc(b1-2)Man(a1-3)]Man(b1-4)GlcNAc(b1-4)GlcNAc
Procedure, shortened: as §1

[13] = molecular target: Gal(b1-4)GlcNAc(b1-3)Gal(b1-4)GlcNAc
Procedure, shortened: as §1

Gal(b1-6)Gal = molecular target: Gal(b1-6)Gal
Procedure, shortened: as §1

[14] = molecular target: Gal3S(b1-4)[Fuc(a1-3)]Glc6S
Procedure, shortened: as §1

Gal4S(b1-4)GlcNAc = molecular target: Gal4S(b1-4)GlcNAc
Procedure, shortened: as §1

Gal6S(b1-4)Glc = molecular target: Gal6S(b1-4)Glc
Procedure, shortened: as §1

Gal6S(b1-4)GlcNAc = molecular target: Gal6S(b1-4)GlcNAc
Procedure, shortened: as §1

Glc(a1-4)Glc = molecular target: Glc(a1-4)Glc
Procedure, shortened: as §1

[15] = molecular target: GlcNAc(a1-4)Gal(b1-3)GlcNAc
Procedure, shortened: as §1

[16] = molecular target: GlcNAc(a1-4)Gal(b1-4)GlcNAc(b1-3)Gal(b1-4)GlcNAc
Procedure, shortened: as §1

[17] = molecular target: GlcNAc(a1-4)Gal(b1-4)GlcNAc(b1-3)Gal(b1-4)[Fuc(a1-3)]GlcNAc(b1-3)Gal(b1-4)[Fuc(a1-3)]GlcNAc
Procedure, shortened: as §1

[18] = molecular target: GlcNAc(b1-3)[GlcNAc(b1-6)]GalNAc
Procedure, shortened: as §1

Kdn(a2-3)Gal(b1-3)GlcNAc = molecular target: Kdn(a2-3)Gal(b1-3)GlcNAc
Procedure, shortened: as §1

[19] = molecular target: Man(a1-2)Man(a1-3)[Man(a1-2)Man(a1-6)]Man(a1-6)[Man(a1-2)Man(a1-2)Man(a1-3)]Man
Procedure, shortened: as §1

[20] = molecular target: Man(a1-2)Man(a1-3)[Man(a1-2)Man(a1-6)]Man(a1-6)[Man(a1-2)Man(a1-2)Man(a1-3)]Man(b1-4)GlcNAc(b1-4)GlcNAc
Procedure, shortened: as §1

[21] = molecular target: Man(a1-2)Man(a1-6)[Man(a1-3)]Man(a1-6)[Man(a1-2)Man(a1-2)Man(a1-3)]Man(b1-4)GlcNAc(b1-4)GlcNAc
Procedure, shortened: as §1

[22] = molecular target: Neu5Ac(a2-3)Gal(b1-3)GlcNAc(b1-3)GalNAc
Procedure, shortened: as §1

[23] = molecular target: Neu5Ac(a2-3)Gal(b1-4)[Fuc(a1-3)]GlcNAc(b1-3)GalNAc
Procedure, shortened: as §1

[24] = molecular target: Neu5Ac(a2-3)Gal6S(b1-4)[Fuc(a1-3)]GlcNAc
Procedure, shortened: as §1

[25] = molecular target: Neu5Ac(a2-6)Gal(b1-4)GlcNAc(b1-2)Man(a1-3)[Neu5Ac(a2-6)Gal(b1-4)GlcNAc(b1-2)Man(a1-6)]Man(b1-4)GlcNAc(b1-4)GlcNAc
Procedure, shortened: as §1

[26] = molecular target: Neu5Ac(a2-6)Gal(b1-4)GlcNAc(b1-2)Man(a1-6)Man(b1-4)GlcNAc(b1-4)GlcNAc
Procedure, shortened: as §1

[27] = molecular target: Neu5Ac(a2-6)GlcNAc(b1-4)GlcNAc
Procedure, shortened: as §1

[28] = molecular target: Neu5Ac(a2-6)GlcNAc(b1-4)GlcNAc(b1-4)GlcNAc
Procedure, shortened: as §1

[29] = molecular target: Neu5Ac9Ac(a2-3)Gal(b1-4)GlcNAc
Procedure, shortened: as §1

B1: NanI (Corynebacterium diphtheriae), C6JSW7 (protein)
chain: MTNTLESNPMTTTTGALTITFATTCDGPLAHIPHHLDLNIIHGRIQGTTAHRRIDAEDPDGLDDGLPHHLCLSVDTTGTHLFIDGYEAFSTTQTEWFDTSELTLNPHGDLTIIDHQILNHAPTPRQARNLAPAAEPLVWFAGSHLSTRDTQRISHLTHGSLRLLMKTRGTGQGGVAFQAHTINGDLTLEIIDGTLIFSVRCHDEDYVRITAPGRWDDGQIYDVVIVCGRGATDIYVDGQQLIHSPGAAFFNDLSGELSVHIGTAASGVRLFGEVQSGMIYPHVFNHHQVQRLATVEPIATQALFDCLLDGAQSYRIPSLITTDSGVIIAGADKRVSIANDAPNDIDFVLRRSVDGGRTWQPPRTILQLPDTACVTDSVLLQDHTTGRIFAFLDQFPAGIGQPNAAFGTGFDADGNRIGHFADGSTCTMPREVDQLEASFFSDPHTAPPGIVFQHPSCHLWMLTSDDDGLTWSTPRDLTPDVKEEWMRFCGTSPGNGIQLQRDTHAGRLLIPMYYTKGDQFFAAALYSDDHGDTWHRGESPDLEMYESTLVEASDGSVLLWARNQHPSGAVAHARSTDGGHSWSQVTFNPNVPEIFSQPNALRVTNPDGIIFANASQLLPFRGRGVLRMSTNDGASWQHNRVFNPRHYVYQCMTQLPDGSIGLLWEREMQGLFFSIIPMTWIMQGYAL
With B1 the “glycan array binding signal (z-score)” value [1] was 0.007, the “glycan array binding signal (z-score)” value [2] was 0.292 and the “glycan array binding signal (z-score)” value [3] was 6.81. For the same binder, the “glycan array binding signal (z-score)” value [4] was 0.442, the “glycan array binding signal (z-score)” value [5] was 3.26 and the “glycan array binding signal (z-score)” value [6] was -0.77. The “glycan array binding signal (z-score)” value [7] was 4.32, the “glycan array binding signal (z-score)” value [8] was 3.36 and the “glycan array binding signal (z-score)” value [9] was 0.813. The “glycan array binding signal (z-score)” value [10] was -1.04, the “glycan array binding signal (z-score)” value (Gal(a1-3)GalNAc) was -0.16 and the “glycan array binding signal (z-score)” value [11] was 0.309. For the same binder, the “glycan array binding signal (z-score)” value [12] was 8.52, the “glycan array binding signal (z-score)” value [13] was -0.586 and the “glycan array binding signal (z-score)” value (Gal(b1-6)Gal) was 0.892. For the same binder, the “glycan array binding signal (z-score)” value [14] was -0.197, the “glycan array binding signal (z-score)” value (Gal4S(b1-4)GlcNAc) was -0.503 and the “glycan array binding signal (z-score)” value (Gal6S(b1-4)Glc) was -0.205. For the same binder, the “glycan array binding signal (z-score)” value (Gal6S(b1-4)GlcNAc) was -0.815, the “glycan array binding signal (z-score)” value (Glc(a1-4)Glc) was -0.173 and the “glycan array binding signal (z-score)” value [15] was -0.205. The “glycan array binding signal (z-score)” value [16] was 4.05, the “glycan array binding signal (z-score)” value [17] was 9.15 and the “glycan array binding signal (z-score)” value [18] was -0.477. For the same binder, the “glycan array binding signal (z-score)” value (Kdn(a2-3)Gal(b1-3)GlcNAc) was 0.075, the “glycan array binding signal (z-score)” value [19] was 0.157 and the “glycan array binding signal (z-score)” value [20] was -0.074. The “glycan array binding signal (z-score)” value [21] was 1.28, the “glycan array binding signal (z-score)” value [22] was -0.319 and the “glycan array binding signal (z-score)” value [23] was 3.03. The “glycan array binding signal (z-score)” value [24] was -0.34, the “glycan array binding signal (z-score)” value [25] was 0.411 and the “glycan array binding signal (z-score)” value [26] was -0.415. The “glycan array binding signal (z-score)” value [27] was 0.019, the “glycan array binding signal (z-score)” value [28] was -0.157 and the “glycan array binding signal (z-score)” value [29] was -0.533.
